From PubChem BioAssay
esBAF inh – Bmi1 luciferase reporter increase in mESCs, primary screen, esBAF inhibitor project, mouse ES cells, Bmi1 luciferase knock-in, single point. 24 h; 100% = twice the neutral-well signal. reporter increase, % at 12.5 µM. 2% of 350,000 active; in the data active means activation above about 40%;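 further: a rise in the Bmi1 reporter signal indicates esBAF inhibition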
EWS-Fli inh – EWS/Fli-driven NR0B1 reporter inhibitors, primary screen, A673 cells, NR0B1 luciferase, luminescence, MLPCN library; viability-normalised; inhibition, % at 12.6 µM; 0.67% of 350,000 active; AID 651661, 2012;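 active means mean inhibition of at least 50% after viability correction, with every replicate also passing that limit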;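 further: firefly luciferase signal divided by Alamar Blue viability fluorescence both relative to DMSO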
Wnt bcat act – Wnt/beta-catenin pathway activators, primary screen, cell-based, plate reader, single point; Wnt/beta-catenin reporter cell assay, activator; activation, % at 9.35 µM; 1.2% of 300,000 active; AID 743398, 2014; in the data active means activation above about 30%, passing the limit was not always enough
MITF act – activators of MITF-driven TRPM1 promoter reporter, primary screen, cell-based, SK-MEL-5, luciferase, single point | SK-MEL-5 TRPM1-promoter luciferase, 24 h; % of positive control, neutral wells = 0 | 0.75% of 300,000 active | AID 588334, 2011 | activation, % at 12.5 µM;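 active means mean activation of at least 80% with every replicate also reaching 80%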
MITF TRPM1 inh – inhibitors of MITF-dependent TRPM1 promoter reporter, primary screen, cell-based, SK-MEL-5, single point, luciferase; 0.83% of 330,000 active; inhibition, % at 12.5 µM; AID 488899, 2010; SK-MEL-5 TRPM1 promoter luciferase, 24 h;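 active means mean inhibition across replicates of 60% or more, whatever share of single replicates reaches that level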
PAX8 inh HTS – inhibitors of PAX8-driven TPO luciferase reporter, primary screen, RMG-I cells, single concentration | SteadyGlo, 24 h | inhibition, % at 12.6 µM | 1.2% of 360,000 active;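 active means mean replicate inhibition at least 60% with every replicate also reaching 60%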;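 further: luciferase light reporting Pax8 driven TPO promoter activity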
DNA binder FP – DNA binders by acridine orange displacement, dose response, counter-screen for EWS/Fli inhibitor project, biochemical, fluorescence polarization, cherry-pick. shares compounds with EWS-Fli inh. salmon sperm DNA acridine orange fluorescence polarization. AC35, µM (titrated, usually from 68 µM). 2% of 640 active;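 active means fitted curve reaches a 35% signal fall AC35 below twice the sample's top valid tested dose, actives reach about 48 µM in these data; inactive means the rest, including activity in the rising direction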;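 further: lower polarization ratio signals compound binding to DNA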
A number is an active result; i = inactive; nt = no result given. An excerpt weighted towards active compounds, which were near 4% of everything screened.

SMILES	esBAF inh	EWS-Fli inh	Wnt bcat act	MITF act	MITF TRPM1 inh	PAX8 inh HTS	DNA binder FP
CC(C)c1oc(=O)cc2c1[C@@H](O)[C@H]1OC(=O)[C@@]3(C)CC[C@@H](O)[C@@]2(C)C13 (some centres not stated)	i	62	i	i	i	i	i
C/C=C/c1ccc(C2[C@@H]3CN(C(=O)CN(C)C)C[C@H]2N3)cc1 (some centres not stated)	nt	i	nt	nt	nt	i	nt
Cc1ccccc1-c1ccc([C@H]2[C@@H](CO)N3CCCCN(C(=O)Cc4ccccn4)C[C@@H]23)cc1	nt	i	nt	nt	nt	i	nt
CC12CCC(O)CC1CCC1C2CCC2(C)C(C3=CC(=O)OC3)C(O)CC12O (configuration not stated)	nt	i	i	nt	i	i	nt
COC1C(O)C(C)OC(OC2C(Oc3cccc4c(O)c5c(=O)oc6ccc(C)c7c(=O)oc(c34)c5c67)OC(C)C(O)C2O)C1O (configuration not stated)	i	69	i	i	i	nt	i
C[C@@H]1O[C@@H](O[C@H]2C[C@@H](O)[C@]3(CO)[C@@H]4C(CC[C@]3(O)C2)[C@@]2(O)CC[C@H](C3COC(=O)C3)[C@@]2(C)C[C@H]4O)[C@H](O)[C@H](O)[C@H]1O (some centres not stated)	i	72	i	i	79	86	i
CC(C)NC(=O)N1[C@@H]2c3ccc(-c4cccc(C(=O)N(C)C)c4)c(=O)n3C[C@H]1[C@H](CO)[C@H]2C(=O)O	i	i	nt	nt	nt	nt	nt
CCOC(=O)[C@@H]1[C@@H]2NC(=O)N(C)[C@@]1(C)Oc1ccccc12	nt	i	nt	nt	nt	i	nt
C[C@]12CCC3C(CC[C@H]4C[C@@H](O)CC[C@]34C)[C@H]1C=CC2=O (some centres not stated)	i	i	i	i	i	i	nt
Cn1cccc1/C=C1\C(=O)NC(=O)N(Cc2ccco2)C1=O	nt	nt	i	i	i	i	nt
O=C(Cc1ccccc1)N1C[C@H]2[C@@H](c3ccccc31)[C@H](CO)N2Cc1ccccc1	i	i	nt	nt	nt	i	nt
CC12CC[C@H]3[C@@H](CCC4(O)C[C@H](O)CCC34/C=N/NC(=O)Cc3ccccc3)C1(O)CCC2C1=CC(=O)OC1 (some centres not stated)	i	i	i	i	i	i	nt
O=C1NC(=O)N(Cc2ccco2)C(=O)/C1=C/C=C/c1ccco1	nt	61	i	i	95	i	i
C=C1C(=O)OC2C1CCC(C)C1(O)C=CC(=O)C21C (configuration not stated)	i	62	i	i	75	nt	i
O=C(Cc1ccccn1)N1CCCCN2[C@H](CO)[C@H](c3ccc(C#Cc4ccccc4)cc3)[C@H]2C1	nt	i	nt	nt	nt	i	nt
O=C1NC(=O)N(Cc2ccccc2)C(=O)/C1=C\C=C\c1ccco1	i	65	i	i	96	i	i
CCOC(=O)[C@]12Cc3ccccc3[C@H]1N(C(C)C)C(=O)c1ccccc12	nt	i	i	nt	nt	i	nt
C[C@]12CC[C@H](O)C[C@H]1CC[C@@H]1[C@@H]2C[C@@H](O)[C@]2(C)[C@@H](C3=CC(=O)OC3)CC[C@]12O	i	81	i	i	71	104	i
Cc1cccc(S(=O)(=O)N2[C@@H]3c4ccc(-c5ccccc5)c(=O)n4C[C@H]2[C@H](CO)[C@H]3C(=O)O)c1	i	i	nt	nt	nt	i	nt
C[C@]12CC[C@H](O)C[C@H]1CC[C@@H]1[C@@H]2CC[C@]2(C)[C@@H](C3=CC(=O)OC3)CC[C@]12O	i	67	i	i	73	113	i
CCOC(=O)[C@]12Cc3ccc(C)cc3[C@H]1N(C1CCCCC1)C(=O)c1ccccc12	nt	59	i	nt	nt	82	i
COc1ccccc1CN1[C@H](CO)[C@@H](c2ccccc2)C12CN(C(=O)Cc1ccccc1)C2	nt	i	nt	nt	nt	i	nt
